PubChem BioAssay (EPA / NIEHS)
Calls of active or inactive are those of the source. How the source made its calls: active means hit-call score of the fitted dose curve at least 0.9, where 1 is the maximum; inactive means score below 0.9.

How the values were obtained:
Conditions in all cases: mRNA level, 48 h; actives raise or lower the signal
[1] = read-out: Cytochrome P450 7A1 (Homo sapiens) (UniProt P22680); assay: LTEA_HepaRG_CYP7A1: Life Technologies and Expression Analysis (LTEA) Assay for Cytochrome P450 7A1 (CYP7A1) using HepaRG (AID 2283496)
Outline: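 HepaRG cells plated 48 h, then switched to serum-free induction medium and exposed in duplicate for 48 h to 8-point half-log series from 100 uM in 0.5% DMSO. CYP7A1 mRNA by qRT-PCR (TaqMan), normalized to ACTB/GAPDH/POLR2A; bidirectional fit versus DMSO.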

[2] = read-out: Glutathione S-Transferase (GSTA2), GSTA2 (gene 2939); assay: LTEA_HepaRG_GSTA2: Life Technologies and Expression Analysis (LTEA) Assay for Glutathione S-Transferase (GSTA2) using HepaRG (AID 2283497)
Outline: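 HepaRG, 48 h dosing, 8-pt half-log CRC from 100 uM, 0.5% DMSO vehicle, n=2; RNA → Fluidigm TaqMan qRT-PCR; GSTA2 vs ACTB/GAPDH/POLR2A; gain/loss fit vs DMSO.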

[3] = read-out: Glutamate-cysteine ligase catalytic (GCLC), GCLC (gene 2729); assay: LTEA_HepaRG_GCLC: Life Technologies and Expression Analysis (LTEA) Assay for Glutamate-cysteine ligase catalytic (GCLC) using HepaRG (AID 2283498)
Outline: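 Read-out is GCLC transcript level by Fluidigm-based TaqMan qRT-PCR, normalized to three housekeeping genes and fitted in both directions relative to 0.5% DMSO. Human HepaRG cells received chemicals for 48 h, up to 100 uM.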

[4] = read-out: growth arrest and DNA damage 45 (GADD45G), GADD45G (gene 10912); assay: LTEA_HepaRG_GADD45G: Life Technologies and Expression Analysis (LTEA) Assay for growth arrest and DNA damage 45 (GADD45G) using HepaRG (AID 2283499)
Outline: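 Human hepatic HepaRG line treated 48 h with chemicals (eight concentrations, half-log steps from 100 uM); transcript induction or repression of GADD45G scored by qRT-PCR versus DMSO vehicle.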

[5] = read-out: Glutamate-cysteine ligase regulatory (GCLM), GCLM (gene 2730); assay: LTEA_HepaRG_GCLM: Life Technologies and Expression Analysis (LTEA) Assay for Glutamate-cysteine ligase regulatory (GCLM) using HepaRG (AID 2283500)
Outline: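 Cells were plated, cultured 48 h, switched to serum-free induction medium, then dosed in duplicate for 48 h at eight half-log concentrations up to 100 uM. RNA was then profiled by qRT-PCR; gain or loss versus DMSO was fitted.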

[6] = read-out: Glutathione S-transferase M3 (GSTM3), GSTM3 (gene 2947); assay: LTEA_HepaRG_GSTM3: Life Technologies and Expression Analysis (LTEA) Assay for Glutathione S-transferase M3 (GSTM3) using HepaRG (AID 2283501)
Outline: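 Changes in GSTM3 expression, an oxidative-stress marker, were scored by bidirectional curve fitting against 0.5% DMSO vehicle. Human HepaRG cultures received chemicals for 48 h in duplicate, highest concentration 100 uM with half-log dilutions.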

[7] = read-out: Hypoxia-inducible factor 1-alpha (Homo sapiens) (UniProt Q16665); assay: LTEA_HepaRG_HIF1A: Life Technologies and Expression Analysis (LTEA) Assay for Hypoxia-inducible factor 1 (HIF1A) Trancription factor using HepaRG (AID 2283503)
Outline: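 Differentiated HepaRG cells in serum-free induction medium exposed 48 h, in duplicate, to 8-point half-log series from 100 uM in 0.5% DMSO. HIF1A mRNA measured by TaqMan qRT-PCR, normalized to ACTB/GAPDH/POLR2A, fitted bidirectionally versus DMSO.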

[8] = read-out: 3-Hydroxy-3-Methylglutaryl-CoA Synthase 2 (HMGCS2), HMGCS2 (gene 3158); assay: LTEA_HepaRG_HMGCS2: Life Technologies and Expression Analysis (LTEA) Assay for 3-Hydroxy-3-Methylglutaryl-CoA Synthase 2 (HMGCS2) using HepaRG (AID 2283504)
Outline: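 Expression of HMGCS2 in human HepaRG liver cells is measured by qRT-PCR 48 h after dosing (highest 100 uM, half-log series, 0.5% DMSO). Values come from bidirectional concentration-response fitting with DMSO as baseline.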

HGF (gene 3082) = assay: LTEA_HepaRG_HGF: Life Technologies and Expression Analysis (LTEA) Assay for Hepatocyte Growth Facto (HGF) using HepaRG (AID 2283505)
Outline: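 Gain or loss of HGF mRNA in human HepaRG liver cells after 48 h chemical exposure; eight concentrations up to 100 uM with 0.5% DMSO vehicle, quantified by TaqMan qRT-PCR.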

[9] = read-out: Insulin Like Growth Factor 1 (IGF1), IGF1 (gene 3479); assay: LTEA_HepaRG_IGF1: Life Technologies and Expression Analysis (LTEA) Assay for Insulin Like Growth Factor 1 (IGF1) using HepaRG (AID 2283506)
Outline: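 HepaRG, plated 48 h, then switched to serum-free induction media; test chemical 8-pt half-log from 100 uM (0.5% DMSO), duplicate, 48 h. Lysis in RLT, TaqMan qRT-PCR, norm. ACTB/GAPDH/POLR2A. Bidirectional fit vs DMSO.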

[10] = read-out: Intercellular Adhesion Molecule 1 (ICAM1), ICAM1 (gene 3383); assay: LTEA_HepaRG_ICAM1: Life Technologies and Expression Analysis (LTEA) Assay for Intercellular Adhesion Molecule 1 (ICAM1) using HepaRG (AID 2283507)
Outline: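 Gain or loss of transcript in HepaRG hepatic cells is quantified by qRT-PCR after 48 h chemical exposure (up to 100 uM, half-log steps), with DMSO as baseline.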

[11] = read-out: Insulin-like growth factor-binding protein 1 (IGFBP1), IGFBP1 (gene 3484); assay: LTEA_HepaRG_IGFBP1: Life Technologies and Expression Analysis (LTEA) Assay for Insulin-like growth factor-binding protein 1 (IGFBP1) using HepaRG (AID 2283508)
Outline: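 mRNA induction or loss was quantified by qRT-PCR after 48 h chemical exposure of human HepaRG cells, with 0.5% DMSO as vehicle and baseline. Concentration-response over eight points up to 100 uM.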

[12] = read-out: Interleukin 6 (IL6), IL6 (gene 3569); assay: LTEA_HepaRG_IL6: Life Technologies and Expression Analysis (LTEA) Assay for Interleukin 6 (IL6) using HepaRG (AID 2283509)
Outline: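 HepaRG, ~100,000 cells/well, 48 h pre-culture; serum-free induction medium; cmpd 8-pt half-log from 100 uM, 0.5% DMSO, duplicate, 48 h. Lysis in RLT, TaqMan qRT-PCR; gain or loss vs DMSO.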

[13] = read-out: Interleukin 6 Receptor (IL6R), IL6R (gene 3570); assay: LTEA_HepaRG_IL6R: Life Technologies and Expression Analysis (LTEA) Assay for Interleukin 6 Receptor (IL6R) using HepaRG (AID 2283510)
Outline: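 Readout is IL6R transcript level by TaqMan qRT-PCR, normalized to three housekeeping genes and fitted bidirectionally against 0.5% DMSO controls. Human HepaRG cells received chemicals for 48 h in serum-free induction medium, highest concentration 100 uM.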

[14] = read-out: Potassium channel subfamily K member 1 (KCNK1), KCNK1 (gene 3775); assay: LTEA_HepaRG_KCNK1: Life Technologies and Expression Analysis (LTEA) Assay for Potassium channel subfamily K member 1 (KCNK1) using HepaRG (AID 2283511)
Outline: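 Gain or loss of KCNK1 mRNA is the read-out, quantified by qRT-PCR against three housekeeping genes after 48 h chemical treatment of human HepaRG liver cells. Concentrations ran from 100 uM downward in half-log steps, vehicle 0.5% DMSO.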

[15] = read-out: Keratin 19 (KRT19), KRT19 (gene 3880); assay: LTEA_HepaRG_KRT19: Life Technologies and Expression Analysis (LTEA) Assay for Keratin 19 (KRT19) using HepaRG (AID 2283512)
Outline: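 Gene-expression endpoint in the human liver line HepaRG after 48 h exposure to up to 100 uM test chemical with 0.5% DMSO vehicle; KRT19 mRNA by qRT-PCR, analyzed bidirectionally versus DMSO.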

[16] = read-out: Lipase C (LIPC), LIPC (gene 3990); assay: LTEA_HepaRG_LIPC: Life Technologies and Expression Analysis (LTEA) Assay for Lipase C (LIPC) using HepaRG (AID 2283514)
Outline: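 Read-out is LIPC transcript level by TaqMan qRT-PCR, normalized to three housekeeping genes, after 48 h chemical treatment of human HepaRG liver cells. Curves span eight concentrations topping at 100 uM; activity in either direction scored relative to 0.5% DMSO.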

[17] = read-out: Lipoprotein lipase (LPL), LPL (gene 4023); assay: LTEA_HepaRG_LPL: Life Technologies and Expression Analysis (LTEA) Assay for Lipoprotein lipase (LPL) using HepaRG (AID 2283515)
Outline: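 Read-out is LPL transcript level by qRT-PCR, normalized to three housekeeping genes and fitted bidirectionally against the DMSO control. Human HepaRG cells received chemicals for 48 h at up to 100 uM.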

[18] = read-out: Heat shock 70 kDa protein 1 (HSPA1A), gene 3303; assay: LTEA_HepaRG_HSPA1A: Life Technologies and Expression Analysis (LTEA) Assay for Heat shock 70 kDa protein 1 (HSPA1A) using HepaRG (AID 2283502)
Outline: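 Readout is HSPA1A transcript level by microfluidic qRT-PCR, normalized to three housekeeping genes and analysed for gain or loss of signal relative to 0.5% DMSO. Human HepaRG cultures received test chemicals for 48 h at up to 100 uM.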

[19] = read-out: JUN Transcription Factor, JUN (gene 3725); assay: LTEA_HepaRG_JUN: Life Technologies and Expression Analysis (LTEA) Assay for JUN Transcription Factor using HepaRG (AID 2283513)
Outline: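 Cells plated 48 h, medium switched to serum-free induction medium, then dosed 48 h (100 uM top, half-log dilutions, 0.5% DMSO). RNA isolated; JUN measured by qRT-PCR against three housekeeping genes; gain or loss fitted relative to DMSO.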

Measured: AC50

Sequence of Hypoxia-inducible factor 1-alpha (Homo sapiens) (Q16665 whole entry, looked up): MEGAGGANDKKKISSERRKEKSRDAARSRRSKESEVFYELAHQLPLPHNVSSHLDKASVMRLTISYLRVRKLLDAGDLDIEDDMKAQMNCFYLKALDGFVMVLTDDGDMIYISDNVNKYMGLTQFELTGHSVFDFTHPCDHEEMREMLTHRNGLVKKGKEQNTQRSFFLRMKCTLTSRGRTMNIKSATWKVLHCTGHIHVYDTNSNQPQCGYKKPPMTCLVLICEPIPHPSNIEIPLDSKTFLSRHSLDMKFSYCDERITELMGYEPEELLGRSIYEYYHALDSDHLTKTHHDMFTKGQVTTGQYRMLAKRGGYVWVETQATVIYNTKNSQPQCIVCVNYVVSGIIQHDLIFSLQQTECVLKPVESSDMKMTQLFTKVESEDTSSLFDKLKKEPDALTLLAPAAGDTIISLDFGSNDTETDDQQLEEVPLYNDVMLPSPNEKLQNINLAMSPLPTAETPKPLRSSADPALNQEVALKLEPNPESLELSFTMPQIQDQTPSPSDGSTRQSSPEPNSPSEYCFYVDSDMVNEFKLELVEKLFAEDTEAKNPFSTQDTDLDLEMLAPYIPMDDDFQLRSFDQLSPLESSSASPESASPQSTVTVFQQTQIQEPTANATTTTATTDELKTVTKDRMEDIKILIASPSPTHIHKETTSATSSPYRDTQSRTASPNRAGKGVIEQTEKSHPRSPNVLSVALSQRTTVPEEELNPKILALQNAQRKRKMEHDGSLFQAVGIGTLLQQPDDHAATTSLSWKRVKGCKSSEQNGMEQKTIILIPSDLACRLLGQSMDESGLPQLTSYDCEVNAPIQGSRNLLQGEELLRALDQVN

Oc1ccccc1Cl
not listed: [18] | [19]
inactive: all other assays above

COP(=S)(OC)SCN1C(=O)c2ccccc2C1=O
not listed: [7] | [15] | [19]
inactive: all other assays above

CCOC(=O)[C@]1(c2ccccc2)Oc2ccccc2[C@@H]1N
active: [1] 90.5 µM | [2] 76.1 µM | [3] 82.4 µM | [4] 87.9 µM | [5] 76.9 µM | [7] 82.2 µM | [8] 77.3 µM | [9] 80.2 µM | [11] 91.6 µM | [12] 84.8 µM | [19] 93.6 µM | [16] 77.3 µM | [17] 50 µM
inactive: [6] | HGF (gene 3082) | [10] | [13] | [14] | [15]

Clc1ccc(C(c2ccc(Cl)cc2)C(Cl)Cl)cc1
active: [1] 22.5 µM
not listed: [11] | [18]
inactive: all other assays above

C[N+](C)(C)CC1CO1 (stereo unspecified)
not listed: [18] | [19]
inactive: all other assays above

CCC12COCN1COC2
not listed: [11] | [18]
inactive: all other assays above

c1ccc2c(c1)oc1ccccc12
not listed: [11] | [18]
inactive: all other assays above
